Test systems include NCI-H23 lung; NCI-H226 lung; NCI-H322M lung; HOP-62 NSCLC; NCI-H460 lung; HOP-92 NSCLC; NCI-H522 lung; A549/ATCC NSCLC; 786-0 renal; COLO 205 colon; DU-145 prostate; K-562 leukemia; MALME-3M melanoma; MDA-MB-231 breast; RXF 393 renal; SF-268 CNS; SF-295 CNS; SF-539 CNS; UACC-257 melanoma; M14 melanoma.
Holding throughout (assay): NCI-60 one-dose screen, 48 h (100 = growth as untreated, 0 = no growth, -100 = all killed)
What all share (conditions): 10 µM unless noted

Compounds without any hit were thinned out: in the full panel of roughly 83,000, 20% have a hit.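 A percent growth of 40 corresponds to 60% growth inhibition; 0 means no net growth; -100 means all cells died. Active threshold: below 10.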 A number with no mark means an inactive call. Active and inactive are the calls of the source.

Turning to `COc1ccc(Nc2nnc(-c3c[nH]c4ccccc34)o2)cc1`, the growth with NCI-H23 lung is 82.7%; in the experiment with NCI-H226 lung, 74.9%; in the experiment on NCI-H322M lung, 89.8%; with HOP-62 NSCLC, 77.8%; with NCI-H460 lung, 96.3%; with HOP-92 NSCLC it was 84.5%. The growth was 32.2% in the experiment with NCI-H522 lung; 89.3% with A549/ATCC NSCLC; 91.9% with 786-0 renal; 113% with COLO 205 colon; 95.8% with DU-145 prostate; 68.1% in the experiment on K-562 leukemia. Also, the growth is 79.5% in the experiment with MALME-3M melanoma; 64.7% in the experiment with MDA-MB-231 breast; 104% with RXF 393 renal; 71.9% with SF-268 CNS; 98% with SF-295 CNS; 69.7% in the experiment on SF-539 CNS. Besides, the growth with UACC-257 melanoma is 95.9%; in the experiment with M14 melanoma, 97.7%.

As to `CC1=NN(C2=NC(=O)C(CC(=O)Nc3ccccc3C(F)(F)F)S2)C(c2ccc(N(C)C)cc2)C1` (stereo not given), the growth in the experiment with NCI-H23 lung is 72.6%; with NCI-H226 lung, 53.1%; in the experiment with NCI-H322M lung it was 76.1%; in the experiment with HOP-62 NSCLC it was 78.3%; in the experiment with NCI-H460 lung, 39.6%; in the experiment with HOP-92 NSCLC, 7.13% (active). Moreover, the growth in the experiment with NCI-H522 lung was 33.1%; in the experiment on A549/ATCC NSCLC, 38.2%; in the experiment with 786-0 renal it was 61.4%; in the experiment on COLO 205 colon it was 63.5%; in the experiment with DU-145 prostate it was 63.6%; with K-562 leukemia it was 28.3%. Besides, the growth in the experiment with MALME-3M melanoma was 61.8%; with MDA-MB-231 breast, 66%; with RXF 393 renal it was 11.6%; in the experiment on SF-268 CNS, 47.4%; with SF-295 CNS, 41.3%; in the experiment on SF-539 CNS, 40.2%. The figures for the growth in the experiment on UACC-257 melanoma and in the experiment with M14 melanoma were 58.1% and 47.7%, respectively.

Turning to `Cc1ccc(C2CC(c3ccc(NC(=O)Nc4ccccc4)cc3)=NN2c2ccc(S(C)(=O)=O)cc2)cc1` (stereo not given), the growth with NCI-H23 lung was -69.1% (active); with NCI-H226 lung, -39.2% (active); with NCI-H322M lung, 6.06% (active); in the experiment on HOP-62 NSCLC it was -39.8% (active); in the experiment on NCI-H460 lung it was -5.89% (active); in the experiment with HOP-92 NSCLC it was -50.4% (active). For the same compound, the growth with NCI-H522 lung was -23.7% (active); with A549/ATCC NSCLC, 4.89% (active); with 786-0 renal, -31.6% (active); in the experiment on COLO 205 colon, -43.4% (active); with DU-145 prostate, 3.25% (active); in the experiment with K-562 leukemia, 13.1%. In addition, the growth in the experiment with MALME-3M melanoma is -25.1% (active); in the experiment with MDA-MB-231 breast it was -70.1% (active); with RXF 393 renal it was -78.9% (active); in the experiment on SF-268 CNS, 9.34% (active); with SF-295 CNS it was -20.3% (active); in the experiment on SF-539 CNS it was -97% (active). In addition, the growth in the experiment with UACC-257 melanoma was 34.3%; with M14 melanoma, -44.8% (active).

Turning to `O=C(N/N=C/c1ccsc1)c1[nH]c2ccc(Br)cc2c1-c1ccccc1`, the growth was -78% (active) in the experiment on NCI-H23 lung; -49.5% (active) with NCI-H226 lung; -7.27% (active) in the experiment on NCI-H322M lung; -64.7% (active) with HOP-62 NSCLC; -72.5% (active) in the experiment with NCI-H460 lung; -50.5% (active) in the experiment with HOP-92 NSCLC. The growth is -70.9% (active) with NCI-H522 lung; 3.43% (active) in the experiment on A549/ATCC NSCLC; -60.8% (active) in the experiment with 786-0 renal; -63.1% (active) in the experiment with COLO 205 colon; -26.4% (active) in the experiment with DU-145 prostate; 4.77% (active) in the experiment on K-562 leukemia. Moreover, the growth in the experiment with MALME-3M melanoma was -72.5% (active); in the experiment on MDA-MB-231 breast it was -69.9% (active); in the experiment on RXF 393 renal it was -47.5% (active); in the experiment with SF-268 CNS, -56.1% (active); in the experiment on SF-295 CNS, -87.5% (active); in the experiment with SF-539 CNS it was -95.5% (active). The growth was -51.9% (active) in the experiment with UACC-257 melanoma and -73.8% (active) in the experiment on M14 melanoma.

`CN(C)c1nc(NCCNS(=O)(=O)c2ccc(C3=Nc4c(N)nc(N)nc4NC(c4ccc(Cl)cc4)C3)cc2)nc(N2CCOCC2)n1` (stereo not given): the growth is 69.2% in the experiment with NCI-H23 lung; 58.6% in the experiment on NCI-H226 lung; 69.3% in the experiment with NCI-H322M lung; 57.1% in the experiment on HOP-62 NSCLC; 59.1% in the experiment with NCI-H460 lung; -10.8% (active) in the experiment with HOP-92 NSCLC. Moreover, the growth in the experiment on NCI-H522 lung was 65.3%; in the experiment on A549/ATCC NSCLC, 63.4%; in the experiment with 786-0 renal it was 40.7%; in the experiment on COLO 205 colon it was 66.5%; in the experiment on DU-145 prostate, 67.1%; in the experiment with K-562 leukemia, 15.7%. In addition, the growth with MALME-3M melanoma is 62.4%; with MDA-MB-231 breast, 12%; in the experiment on RXF 393 renal, 2.28% (active); with SF-268 CNS it was 53.4%; in the experiment on SF-295 CNS, 38.5%; with SF-539 CNS, 43%. Besides, the growth in the experiment on UACC-257 melanoma is 75.7%; in the experiment on M14 melanoma, 45.5%.

For the compound `O=C(CSc1nc2c(c(=O)[nH]1)CCCC2)Nc1ccccc1C(=O)O`, the growth is 99.9% in the experiment with NCI-H23 lung; 101% with NCI-H226 lung; 102% with NCI-H322M lung; 104% with HOP-62 NSCLC; 120% with NCI-H460 lung; 117% with HOP-92 NSCLC. Moreover, the growth is 83.8% in the experiment with NCI-H522 lung; 103% in the experiment on A549/ATCC NSCLC; 103% in the experiment with 786-0 renal; 124% with COLO 205 colon; 110% in the experiment with DU-145 prostate; 95.8% in the experiment on K-562 leukemia. Besides, the growth with MALME-3M melanoma was 96.7%; in the experiment on MDA-MB-231 breast, 109%; in the experiment on RXF 393 renal, 108%; in the experiment on SF-268 CNS, 106%; in the experiment with SF-295 CNS, 100%; in the experiment with SF-539 CNS it was 97.9%. The growth is 109% in the experiment on UACC-257 melanoma and 108% with M14 melanoma.

For `O=C1Nc2ccccc2/C1=C/C(=O)c1cc2ccccc2oc1=O`, the growth in the experiment with NCI-H23 lung was 93.4%; in the experiment with NCI-H226 lung, 93.7%; in the experiment with NCI-H322M lung, 102%; in the experiment on HOP-62 NSCLC it was 101%; with NCI-H460 lung, 108%; with HOP-92 NSCLC, 119%. Besides, the growth in the experiment with NCI-H522 lung was -34.9% (active); with A549/ATCC NSCLC, 106%; in the experiment on 786-0 renal, 117%; with COLO 205 colon, -15.4% (active); in the experiment on DU-145 prostate, 97.3%; with K-562 leukemia, 14.5%. Further, the growth in the experiment on MALME-3M melanoma was 10.9%; with MDA-MB-231 breast, 97.6%; in the experiment with RXF 393 renal, 91.4%; in the experiment with SF-268 CNS, 105%; in the experiment on SF-295 CNS, 97.8%; in the experiment with SF-539 CNS, 102%. For the same compound, the figures for the growth with UACC-257 melanoma and in the experiment on M14 melanoma were 104% and 101%, respectively.

Turning to `CNc1nc2ccccc2n2c(-c3ccc(O)c(O)c3)cnc12`, the growth with NCI-H23 lung is 16.1%; in the experiment on NCI-H226 lung, -14.9% (active); in the experiment with NCI-H322M lung, 38.8%; in the experiment with HOP-62 NSCLC, 26.5%; with NCI-H460 lung it was 3.63% (active); in the experiment on HOP-92 NSCLC it was 13.9%. Besides, the growth in the experiment on NCI-H522 lung was -39.6% (active); in the experiment with A549/ATCC NSCLC it was 15.9%; in the experiment with 786-0 renal it was 24.7%; in the experiment on COLO 205 colon it was -54.3% (active); in the experiment with DU-145 prostate it was 2.32% (active); in the experiment with K-562 leukemia it was 11.1%. Also, the growth in the experiment with MALME-3M melanoma is 16%; in the experiment on MDA-MB-231 breast, 20.9%; in the experiment with RXF 393 renal, -4.31% (active); in the experiment with SF-268 CNS, 5.12% (active); in the experiment on SF-295 CNS, 11%; in the experiment with SF-539 CNS, -43% (active). Besides, the growth with UACC-257 melanoma is 57.1%; in the experiment with M14 melanoma it was -1% (active).

Source of the values: PubChem BioAssay (NCI).
